For nine molecules, Potency, outcome and activity, negative = inhibition results are on record in PubChem BioAssay (NCATS).

Unmarked numbers belong to inactive results. Results filed as inconclusive are left out. Activity calls are given as the source filed them. Unless noted, the call rests on the fitted dose curve; in most records, active means well fitted curve in the direction sought with a large enough effect; inconclusive means small, poorly fitted or top-dose-only effect, or another doubt; inactive means no such curve, though single readings can be large; an effect the other way counts as inactive or inconclusive.

In test [1] the test system is Zika virus NS2B-NS3 protease (unlinked). Put plainly: Optimization of GU AMC qHTS for Zika virus inhibitors: Unlinked NS2B-NS3 protease assay (AID 1347151).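 Further: 0% = no-inhibitor control and -100% = no-enzyme control; nearly all actives have a fitted effect of over 80% in size.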 To be noted: recombinant ZIKV NS2B-NS3 protease, fluorogenic AMC substrate; series mostly up to 52.5 µM. An outline of the steps:
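Noncovalent complex of NS2B hydrophilic domain and NS3 protease domain, 25 nM final, in 10 mM Tris-HCl pH 8.0, 0.01% Tween 20. AMC fluorescence change over 15 min at room temperature was fitted to a 4-parameter Hill equation.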
A general note: qHTS replaces the single test concentration by a dilution series.

The target in test [2] is ATP-dependent 6-phosphofructokinase (Trypanosoma brucei brucei) (UniProt O15648). Put plainly: qHTS Assay to Find Inhibitors of T. brucei phosphofructokinase: hit validation (AID 492961).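 Further: luminescence reports ADP formed as PFK phosphorylates fructose-6-phosphate with ATP; on the % scale 0 is the no-effect control and ±100 the full control effect.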 The conditions noted are these: T. brucei PFK, ADP-Glo luminescence; series mostly up to 51.4 µM. The essentials:
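Inhibition of parasite PFK is measured as reduced ADP formation, quantified via luciferase after ATP depletion. Assay used 0.1 mM ATP, 0.5 mM F6P, 1.25 nM enzyme, 45 min incubation.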

Test [3] can be described thus: NS1 protein of Zika virus - qHTS assay to identify small molecule inhibitors in human HEK 293 cells (AID 1347053).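 Further: plate controls were infected untreated cells for no effect and uninfected cells for full effect; nearly all actives have a fitted effect of over 55% in size.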 The conditions noted are these: HEK293 ZIKV MR766 infection, NS1 TR-FRET, 24 h; series mostly up to 46.1 µM. The essentials:
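Inhibition of NS1 expression was scored in HEK 293 cells given compound 1 h ahead of MR766 virus (MOI = 0.5). Following 24 h at 37 C, two anti-NS1 antibodies generated a TR-FRET signal, scaled between uninfected and infected controls.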

A short description of test [4]: qHTS of pediatric cancer cell lines to identify multiple opportunities for drug repurposing: Primary screen for Saos-2 cells (AID 1347097). Further: potency means the concentration at half of the fitted maximal effect; nearly all actives have a fitted effect of over 40% in size. The conditions noted are these: Saos-2 viability, CellTiter-Glo ATP luminescence, 48 h. The essentials:
(§1)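 Plated cells (500-1,000 per well, growth media) were allowed to settle for 5 hours, treated with compound dilutions for 48 hours, then lysed with CellTiter-Glo for 15 min at room temperature before luminescence reading.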

Test [5] is described as follows: qHTS of pediatric cancer cell lines to identify multiple opportunities for drug repurposing: Primary screen for SK-N-SH cells (AID 1347098). Further: potency means the concentration at half of the fitted maximal effect; nearly all actives have a fitted effect of over 65% in size. To be noted: SK-N-SH viability, CellTiter-Glo luminescence, 48 h. The essentials: (§2)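 Cells (500-1,000/well) rested 5 h, then received compounds for 48 h; metabolically active cells were measured by CellTiter-Glo luminescence. Final concentrations spanned up to 46 µM (MIPE, 11-point) or 0.59 nM-46 µM (NPC, 8-point) in primary screens, 11-point in follow-ups.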

The nature of test [6]: qHTS of pediatric cancer cell lines to identify multiple opportunities for drug repurposing: Primary screen for NB1643 cells (AID 1347099). Further: potency means the concentration at half of the fitted maximal effect; nearly all actives have a fitted effect of over 50% in size. The conditions noted are these: NB1643 neuroblastoma viability, CellTiter-Glo luminescence, 48 h; series mostly up to 46 µM. The essentials:
as §1

Test [7] can be described thus: qHTS of pediatric cancer cell lines to identify multiple opportunities for drug repurposing: Primary screen for Rh18 cells (AID 1347102). Further: potency means the concentration at half of the fitted maximal effect; nearly all actives have a fitted effect of over 65% in size. The conditions noted are these: Rh18 rhabdomyosarcoma viability, CellTiter-Glo luminescence, 48 h. An outline of the steps: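 Viability after 48 h compound treatment at 37C, 500-1,000 cells/well, read as ATP luminescence with CellTiter-Glo. Primary screens used 11-point (MIPE, 0.78 nM-46 µM) or 8-point (NPC, 0.59 nM-46 µM) final concentrations; follow-up screens used 11-point dilutions.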

Test [8] can be described thus: qHTS of pediatric cancer cell lines to identify multiple opportunities for drug repurposing: Primary screen for OHS-50 cells (AID 1347103). Further: potency means the concentration at half of the fitted maximal effect; nearly all actives have a fitted effect of over 40% in size. The conditions noted are these: OHS-50 osteosarcoma viability, CellTiter-Glo luminescence, 48 h. An outline of the steps: as §2
Test [9] can be described thus: qHTS of pediatric cancer cell lines to identify multiple opportunities for drug repurposing: Primary screen for MG 63 (6-TG R) cells (AID 1347105). Further: potency means the concentration at half of the fitted maximal effect; nearly all actives have a fitted effect of over 50% in size. To be noted: MG 63 (6-TG R) viability, CellTiter-Glo, 48 h. The essentials: as §1
Test [10] in a line: qHTS to identify inhibitors of the type 1 interferon - major histocompatibility complex class I in skeletal muscle: primary screen against the NCATS Pharmaceutical Collection (AID 1347407). Further: on the % scale 0 is the no-effect control and ±100 the full control effect. The conditions noted are these: human skeletal muscle cells, IFN-b-induced MHC-I HiBiT luminescence, 24 h; series mostly up to 45.9 µM. An outline of the steps: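 Immortalized human myoblasts (C25cl48) with HiBiT knocked into endogenous HLA-B*08:01 were stimulated with 4 ng/ml IFN-beta and treated with compounds (8-point, 1:5, top 46 uM final) for 24 h at 37 C; HiBiT lytic luminescence read.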

Test [11] deals with Protein phosphatase 1D (Homo sapiens) (UniProt O15297). Put plainly: RapidFire Mass Spectrometry qHTS Assay for Modulators of WT P53-Induced Phosphatase 1 (WIP1) (AID 1347424).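 Further: amount of dephosphorylated VEPPL-S-QETFS peptide product formed by WIP1; plate controls were DMSO wells for no effect and GSK830371 inhibitor control at 10 µM for full effect.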 The conditions noted are these: WIP1 dephosphorylation of phosphopeptide, RapidFire MS; series mostly up to 63 µM. The essentials: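 10 nM WIP1 preincubated with compounds 1 hr at room temperature in pH 7.5 Tris buffer with 30 mM MgCl2, 1 mM TCEP; 2 uM VEPPL-pS-QETFS phosphopeptide for 5 min, formic acid quench; dephosphorylated product quantified by RapidFire MS against labelled standard.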

Test [12] shares this target. The test is described as follows: Rhodamine-PBP qHTS Assay for Modulators of WT P53-Induced Phosphatase 1 (WIP1) (AID 1347425). Further: % of control where 0% means no effect. To be noted: recombinant WIP1, Rhodamine-PBP phosphate fluorescence, real-time; series mostly up to 57.5 µM. An outline of the steps:
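The read-out is the change in Rhodamine-PBP fluorescence (f1 - f0, ex 525/em 598 nm) as Pi is released, read each minute for 11 min. Final reaction: 5 nM WIP1, 10 uM phosphopeptide VEPPL-pS-QETFS, 10 uM Rh-PBP, 50 mM Tris-HCl pH 7.5, 30 mM MgCl2. Compound was preincubated with enzyme for 1 hour at room temperature.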

Test [13] concerns the target Pyruvate kinase (Leishmania mexicana) (UniProt Q27686). The test is described as follows: qHTS Validation Assay for Inhibitors of Leishmania Mexicana Pyruvate Kinase (AID 945).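 Further: 0% = DMSO only neutral control wells.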 The conditions noted are these: purified L. mexicana pyruvate kinase, enzyme activity, E451W mutant enzyme; series mostly up to 57.5 µM. The essentials:
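qHTS eight-point titrations against 0.2 nM LmPYK (E451W) in imidazole buffer pH 7.2 with 0.5 mM PEP, 0.1 mM ADP; 1 h, room temperature. Readout: PKLight luminescence, normalized to neutral DMSO wells.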

Test [14] has as its target Pyruvate kinase PKM (Homo sapiens) (UniProt P14618). The test is described as follows: qHTS Assay for Activators of Human Muscle Pyruvate Kinase (AID 954; active means well fitted curve in the direction sought with a large enough effect, not every such curve was filed as active;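 further: 0% = uninhibited enzyme and -100% = no enzyme or full thiadiazolimine inhibition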). To be noted: purified human muscle pyruvate kinase, luciferase-coupled luminescence, 1 h; series mostly up to 57.5 µM. An outline of the steps: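 Human PKM2 activity is measured as ATP generation, detected by luciferase-coupled luminescence. The enzyme (0.1 nM) acts on 0.5 mM PEP and 0.1 mM ADP for 1 h at ambient temperature; data are normalized to uninhibited and full-inhibition wells.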

Test [15] deals with Alpha-galactosidase A (Homo sapiens) (UniProt P06280). The test is described as follows: Counterscreen for Glucocerebrosidase Inhibitors: qHTS Assay for Human alpha-Galactosidase at pH 4.5 (AID 992). Further: 0% is about no effect. To be noted: purified enzyme, fluorogenic substrate; series mostly up to 76.9 µM. An outline of the steps: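 Quantitative HTS: compounds tested from 0.7 nM up to 77 uM against 2 nM enzyme with 80 uM 4-MU alpha-D-galactopyranoside. The 20 min room-temperature reaction is stopped with 1M NaOH/1M glycine, pH 10.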
(A counterscreen serves to expose hits that act by an unwanted route or on another target.)

The target of test [16] is alpha-glucosidase (Oryza sativa, rice) (UniProt Q653V4). The test is described as follows: Counterscreen for Glucocerebrosidase Inhibitors: qHTS Assay for Rice alpha-Glucosidase at pH 5.0 (AID 997).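 Further: 0% = full activity with enzyme and -100% = basal without enzyme.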 To be noted: rice alpha-glucosidase enzyme activity; series mostly up to 76.9 µM. The essentials:
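Rice alpha-glucosidase (4 nM final) with 400 uM 4-methylumbelliferyl-alpha-D-glucopyranoside in citrate buffer pH 5.0, 20 min at room temperature, stopped at pH 10; fluorescence 365/440 nm, compounds 0.7 nM–77 uM, AC50 from Hill fits.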

A short description of test [17]: Stat Signaling Pathway (AID 446; active means well fitted curve in either direction with a large enough effect, not every such curve was filed as active;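 further: ME-180 cervical cancer cells given 40 pM IL-6 alongside compound; SIE-controlled beta-lactamase reporter measured as 460/530 nm FRET emission ratio; on the % scale 0 is the no-effect control and ±100 the full control effect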). To be noted: ME-180 SIE beta-lactamase reporter, IL-6 stimulated, 5 h. The essentials:
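Reporter line: ME-180 cervical carcinoma, SIE-beta-lactamase. Treatment: compound with 40 pM IL-6, 5 hrs, 37 C, in low-serum OPTI-MEM with 10 mM HEPES pH 7.3. Detection: 460/530 nm fluorescence.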

In test [18] the target is 3',5'-cyclic-AMP phosphodiesterase 4B (Homo sapiens) (UniProt Q07343). Put plainly: qHTS Assay for Inhibitors of PDE-IV (AID 607; active means well fitted activation curve with a large enough effect in the main read-out, with a control signal flat, not every such curve was filed as active; further: % of control where 0% means no effect). To be noted: HEK293 ACTOne CNG channel cells, membrane potential fluorescence; series mostly up to 22.9 µM. An outline of the steps: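 Cell-based read-out of cAMP via a modified cyclic nucleotide-gated channel and membrane potential dye (535/590 nm) in HEK293 cells expressing PDE4 endogenously. Compounds tested up to 22.9 uM final; 100 uM RO 20-1724 reference.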

Test [19] deals with Rap guanine nucleotide exchange factor 3 (Homo sapiens) (UniProt O95398). The test is described as follows: Confirmatory qHTS for agonist of cAMP-regulated guanine nucleotide exchange factor 3 (EPAC1) (AID 1645881).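 Further: EPAC1 catalysed release of BODIPY-GDP from Rap1B seen as fluorescence loss; nearly all actives have a fitted effect of over 75% in size.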 The conditions noted are these: EPAC1 Rap1B BODIPY-GDP exchange fluorescence, 100% = cAMP control response; series mostly up to 154 µM.
The target in test [20] is Rap guanine nucleotide exchange factor 4 (Homo sapiens) (UniProt Q8WZA2). The test is described as follows: Confirmatory qHTS for agonist of cAMP-regulated guanine nucleotide exchange factor 4 (EPAC2) (AID 1645884).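 Further: nucleotide exchange releases bodipy-GDP from Rap1 and this lowers its fluorescence; on the % scale 0 is the no-effect control and ±100 the full control effect; nearly all actives have a fitted effect of over 65% in size.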 The conditions noted are these: EPAC2 GEF activity, Rap1B-BODIPY-GDP fluorescence, percent relative to cAMP agonist control; series mostly up to 154 µM.
Chain of Rap guanine nucleotide exchange factor 4 (Homo sapiens) (Q8WZA2 whole entry, looked up): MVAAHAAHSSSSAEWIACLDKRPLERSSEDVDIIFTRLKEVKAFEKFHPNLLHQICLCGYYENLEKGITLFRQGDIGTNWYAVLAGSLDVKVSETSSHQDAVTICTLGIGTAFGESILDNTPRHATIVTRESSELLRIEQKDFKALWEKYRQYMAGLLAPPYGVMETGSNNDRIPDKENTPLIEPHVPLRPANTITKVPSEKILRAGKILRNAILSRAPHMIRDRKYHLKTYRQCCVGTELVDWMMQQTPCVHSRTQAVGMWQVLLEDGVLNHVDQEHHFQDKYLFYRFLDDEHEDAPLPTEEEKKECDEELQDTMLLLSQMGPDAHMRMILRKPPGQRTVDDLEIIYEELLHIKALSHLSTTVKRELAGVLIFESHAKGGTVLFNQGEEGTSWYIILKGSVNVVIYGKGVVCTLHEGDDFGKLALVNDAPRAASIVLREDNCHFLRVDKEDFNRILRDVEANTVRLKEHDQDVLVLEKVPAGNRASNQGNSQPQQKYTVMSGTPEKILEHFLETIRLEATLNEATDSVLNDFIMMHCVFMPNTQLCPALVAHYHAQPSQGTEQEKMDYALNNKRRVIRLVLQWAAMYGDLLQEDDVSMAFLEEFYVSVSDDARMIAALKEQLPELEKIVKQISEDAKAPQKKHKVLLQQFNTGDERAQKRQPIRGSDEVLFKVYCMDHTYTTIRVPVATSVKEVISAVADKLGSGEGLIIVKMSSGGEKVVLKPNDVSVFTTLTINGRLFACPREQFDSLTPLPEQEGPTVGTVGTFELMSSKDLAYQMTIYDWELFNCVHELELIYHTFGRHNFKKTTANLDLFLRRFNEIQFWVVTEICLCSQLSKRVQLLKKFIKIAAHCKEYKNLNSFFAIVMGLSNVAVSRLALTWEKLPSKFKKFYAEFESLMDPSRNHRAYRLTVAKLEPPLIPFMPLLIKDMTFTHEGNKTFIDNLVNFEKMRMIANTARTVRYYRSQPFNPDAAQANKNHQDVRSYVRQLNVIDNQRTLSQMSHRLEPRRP

Chain of Rap guanine nucleotide exchange factor 3 (Homo sapiens) (O95398 whole entry, looked up): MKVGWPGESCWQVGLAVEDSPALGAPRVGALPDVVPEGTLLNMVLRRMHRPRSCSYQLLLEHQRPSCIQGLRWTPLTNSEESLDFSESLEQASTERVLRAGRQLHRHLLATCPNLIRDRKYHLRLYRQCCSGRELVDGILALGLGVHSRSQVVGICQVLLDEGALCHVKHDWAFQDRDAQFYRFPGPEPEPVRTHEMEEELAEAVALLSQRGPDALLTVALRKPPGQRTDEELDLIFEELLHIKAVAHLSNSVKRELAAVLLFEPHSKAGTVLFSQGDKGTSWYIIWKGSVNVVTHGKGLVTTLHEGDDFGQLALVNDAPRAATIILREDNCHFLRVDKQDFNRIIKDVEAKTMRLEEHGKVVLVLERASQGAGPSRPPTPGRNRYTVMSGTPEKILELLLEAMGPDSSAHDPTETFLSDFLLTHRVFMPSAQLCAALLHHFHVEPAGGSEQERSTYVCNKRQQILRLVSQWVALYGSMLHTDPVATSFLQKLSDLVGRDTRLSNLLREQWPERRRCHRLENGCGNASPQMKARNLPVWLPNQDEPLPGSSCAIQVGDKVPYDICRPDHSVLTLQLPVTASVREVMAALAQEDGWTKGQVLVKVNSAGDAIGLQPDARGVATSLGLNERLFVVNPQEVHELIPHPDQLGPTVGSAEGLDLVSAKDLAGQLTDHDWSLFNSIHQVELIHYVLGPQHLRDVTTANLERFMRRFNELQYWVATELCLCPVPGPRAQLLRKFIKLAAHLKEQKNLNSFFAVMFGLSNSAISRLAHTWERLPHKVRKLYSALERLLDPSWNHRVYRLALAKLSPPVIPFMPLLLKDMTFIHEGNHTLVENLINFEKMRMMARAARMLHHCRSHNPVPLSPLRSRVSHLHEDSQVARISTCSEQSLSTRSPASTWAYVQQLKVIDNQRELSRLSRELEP
Chain of Alpha-galactosidase A (Homo sapiens) (P06280 whole entry, looked up): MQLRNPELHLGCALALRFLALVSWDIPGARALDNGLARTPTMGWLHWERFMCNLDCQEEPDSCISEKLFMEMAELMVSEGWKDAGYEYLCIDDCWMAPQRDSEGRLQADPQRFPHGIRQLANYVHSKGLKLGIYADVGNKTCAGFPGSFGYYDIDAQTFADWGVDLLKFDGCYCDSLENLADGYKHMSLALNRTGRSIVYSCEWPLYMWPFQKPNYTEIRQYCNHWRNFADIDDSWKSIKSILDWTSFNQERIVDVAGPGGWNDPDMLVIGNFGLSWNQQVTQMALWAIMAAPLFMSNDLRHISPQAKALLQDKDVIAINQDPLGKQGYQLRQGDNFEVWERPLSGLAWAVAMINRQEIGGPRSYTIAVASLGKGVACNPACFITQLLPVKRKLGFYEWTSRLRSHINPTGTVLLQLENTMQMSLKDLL
Chain of Pyruvate kinase PKM (Homo sapiens) (P14618 whole entry, looked up): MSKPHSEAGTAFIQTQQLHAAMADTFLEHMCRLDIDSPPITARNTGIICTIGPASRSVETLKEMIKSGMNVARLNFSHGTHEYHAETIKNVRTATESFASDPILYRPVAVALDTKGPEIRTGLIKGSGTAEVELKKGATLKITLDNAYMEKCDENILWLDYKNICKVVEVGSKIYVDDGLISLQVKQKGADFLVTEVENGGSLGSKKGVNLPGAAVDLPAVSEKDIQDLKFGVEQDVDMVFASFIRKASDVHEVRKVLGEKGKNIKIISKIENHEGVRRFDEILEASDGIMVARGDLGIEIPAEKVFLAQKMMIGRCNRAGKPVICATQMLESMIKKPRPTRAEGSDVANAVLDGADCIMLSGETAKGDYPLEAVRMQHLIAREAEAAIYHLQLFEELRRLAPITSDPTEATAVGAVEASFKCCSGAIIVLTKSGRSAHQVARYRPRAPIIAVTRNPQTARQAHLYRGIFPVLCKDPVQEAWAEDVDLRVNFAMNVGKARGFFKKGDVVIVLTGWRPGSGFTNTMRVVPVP
Chain of Pyruvate kinase (Leishmania mexicana) (Q27686 2-499 E452W): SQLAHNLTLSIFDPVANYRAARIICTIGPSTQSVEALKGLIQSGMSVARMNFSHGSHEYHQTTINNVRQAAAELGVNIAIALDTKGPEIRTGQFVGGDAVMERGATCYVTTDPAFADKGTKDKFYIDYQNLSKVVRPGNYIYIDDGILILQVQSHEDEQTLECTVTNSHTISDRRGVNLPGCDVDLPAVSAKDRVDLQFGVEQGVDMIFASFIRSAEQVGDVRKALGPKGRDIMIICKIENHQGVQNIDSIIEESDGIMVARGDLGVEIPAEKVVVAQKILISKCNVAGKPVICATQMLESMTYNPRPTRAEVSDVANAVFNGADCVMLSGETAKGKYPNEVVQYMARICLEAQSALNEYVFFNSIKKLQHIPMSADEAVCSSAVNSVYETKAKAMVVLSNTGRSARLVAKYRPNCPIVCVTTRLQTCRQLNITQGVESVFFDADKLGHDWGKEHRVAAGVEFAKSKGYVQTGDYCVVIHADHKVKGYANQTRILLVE
Chain of 3',5'-cyclic-AMP phosphodiesterase 4B (Homo sapiens) (Q07343 whole entry, looked up): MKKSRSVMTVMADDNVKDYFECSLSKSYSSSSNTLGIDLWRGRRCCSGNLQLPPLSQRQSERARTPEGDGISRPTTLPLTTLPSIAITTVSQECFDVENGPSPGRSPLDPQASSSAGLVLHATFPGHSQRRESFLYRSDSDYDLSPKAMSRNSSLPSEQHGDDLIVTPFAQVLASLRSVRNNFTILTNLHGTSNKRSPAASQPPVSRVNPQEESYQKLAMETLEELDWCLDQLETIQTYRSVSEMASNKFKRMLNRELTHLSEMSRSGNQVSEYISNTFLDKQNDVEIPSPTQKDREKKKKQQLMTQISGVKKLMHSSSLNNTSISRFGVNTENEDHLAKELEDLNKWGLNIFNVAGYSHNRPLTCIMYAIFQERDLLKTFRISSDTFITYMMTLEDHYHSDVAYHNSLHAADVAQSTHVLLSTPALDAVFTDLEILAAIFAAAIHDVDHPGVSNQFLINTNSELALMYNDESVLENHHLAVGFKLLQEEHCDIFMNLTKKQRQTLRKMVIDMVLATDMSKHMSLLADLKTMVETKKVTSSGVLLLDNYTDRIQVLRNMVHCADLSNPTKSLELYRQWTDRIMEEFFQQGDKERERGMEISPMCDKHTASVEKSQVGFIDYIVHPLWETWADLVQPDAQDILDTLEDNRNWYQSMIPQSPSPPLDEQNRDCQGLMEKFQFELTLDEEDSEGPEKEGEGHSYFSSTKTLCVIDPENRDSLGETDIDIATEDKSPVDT
Chain of Protein phosphatase 1D (Homo sapiens) (O15297 whole entry, looked up): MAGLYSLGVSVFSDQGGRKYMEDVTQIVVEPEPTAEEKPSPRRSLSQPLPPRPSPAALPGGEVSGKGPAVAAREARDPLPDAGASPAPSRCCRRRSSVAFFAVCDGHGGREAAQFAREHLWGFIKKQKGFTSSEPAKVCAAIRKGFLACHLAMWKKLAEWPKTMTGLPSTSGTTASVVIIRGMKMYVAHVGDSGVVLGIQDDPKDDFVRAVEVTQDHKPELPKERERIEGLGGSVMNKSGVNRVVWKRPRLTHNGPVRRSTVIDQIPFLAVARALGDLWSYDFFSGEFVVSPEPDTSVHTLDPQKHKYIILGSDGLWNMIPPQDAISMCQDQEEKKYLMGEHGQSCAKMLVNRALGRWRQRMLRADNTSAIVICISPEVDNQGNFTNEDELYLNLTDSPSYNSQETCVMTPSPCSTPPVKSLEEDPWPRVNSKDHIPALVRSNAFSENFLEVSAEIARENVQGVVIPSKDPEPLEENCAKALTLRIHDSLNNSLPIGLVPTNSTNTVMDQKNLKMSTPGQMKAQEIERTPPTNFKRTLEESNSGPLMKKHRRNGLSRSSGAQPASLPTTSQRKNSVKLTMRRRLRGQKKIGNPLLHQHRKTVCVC

Take `CC[C@H](C)[C@H]1O[C@]2(CC[C@@H]1C)C[C@@H]1C[C@@H](C/C=C(\C)[C@@H](O[C@H]3C[C@H](OC)[C@@H](O[C@H]4C[C@H](OC)[C@@H](O)[C@H](C)O4)[C@H](C)O3)[C@@H](C)/C=C/C=C3\CO[C@@H]4[C@H](O)C(C)=C[C@@H](C(=O)O1)[C@]34O)O2`: in [1], the Potency result is “inactive”.
For `CCCCC(=O)N(Cc1ccc(-c2ccccc2-c2nn[nH]n2)cc1)C(C(=O)O)C(C)C` (stereo not drawn), the molecule was called inactive in [2].
As for `CCN(CC)c1ccc(C(=C2C=CC(=[N+](CC)CC)C=C2)c2cc(S(=O)(=O)O)ccc2S(=O)(=O)[O-])cc1`, the call in test [3], in test [10], in test [11] and in test [12] was inactive. Further, the Potency was 21.1 µM (active) in test [4]; 3.86 µM (active) in test [5]; 21.1 µM (active) in test [6]; 11.9 µM (active) in test [7]; 17.4 µM (active) in [8]; 16.8 µM (active) in test [9].
With `CN1CCN(CCC=C2c3ccccc3Sc3ccc(S(=O)(=O)N(C)C)cc32)CC1`, the Potency entry in [13] was “inactive”. For the same molecule, the call in test [14], in test [15] and in test [16] was inactive.
Regarding `CC(C)=CCC/C(C)=C/CC/C(C)=C/CSc1ccccc1C(=O)O`, the activity, negative = inhibition in [17] (at 38 µM (top of the series)) is 1.75%. Besides, the Potency result in test [18] and in [13] was “inactive” throughout. The molecule was called inactive in test [14], in test [15] and in test [16].
With `CCC(=O)O[C@H]1CC[C@H]2[C@@H]3CCc4cc(O)ccc4[C@H]3CC[C@]12C`, the molecule was classed as inactive in [19] and in test [20].
As to `COc1cc(/C=C(\C#N)C(N)=O)cc(CSc2nc3ccccc3s2)c1O`, the Potency result in test [18] is “inactive”.
Turning to `CCOC(=O)CCC(=O)O[C@H]1[C@H](O[C@@H]2[C@@H](C)[C@H](O[C@H]3C[C@@](C)(OC)[C@@H](O)[C@H](C)O3)[C@@H](C)C(=O)O[C@H](CC)[C@@](C)(O)[C@H](O)[C@@H](C)C(=O)[C@H](C)C[C@@]2(C)O)O[C@H](C)C[C@@H]1N(C)C`, in [17] (at 17.2 µM (top of the series)), the activity, negative = inhibition is 1.81%.
Regarding `C#C[C@]1(OC(C)=O)CC[C@H]2[C@@H]3CCC4=CC(=O)CC[C@@H]4[C@H]3CC[C@@]21C`, the result in test [19] and in [20] was inactive.
